Compound activity (PubChem)
Mtb BioA inh – BioA (M. tuberculosis) enzyme inhibition; purified M. tuberculosis BioA enzyme, plate reader; inhibition, % at 9.99 µM; hit rate 0.096% among 360,000; in the data active means inhibition above about 40%
Mtb hypoxia rep – inhibitors of hypoxia-regulated fluorescent reporter in Mycobacterium tuberculosis | hit rate 0.1% among 300,000 | AID 1159583 | fluorescence inhibition, % (concentration not given with the values) | M. tuberculosis hypoxia-regulated fluorescent reporter, fluorescence; in the data active means fluorescence inhibition mostly above about 23%, no sharp cut-off; inactive means mostly below about 17%
TcdB GH inh – inhibitors of Clostridioides difficile toxin B glycohydrolase; TcdB glycohydrolase enzymatic assay, plate reader; inhibition, % at 9.99 µM; hit rate 0.24% among 350,000; AID 652162; in the data active means inhibition above about 10%
Target sequence (P18177 whole entry, looked up): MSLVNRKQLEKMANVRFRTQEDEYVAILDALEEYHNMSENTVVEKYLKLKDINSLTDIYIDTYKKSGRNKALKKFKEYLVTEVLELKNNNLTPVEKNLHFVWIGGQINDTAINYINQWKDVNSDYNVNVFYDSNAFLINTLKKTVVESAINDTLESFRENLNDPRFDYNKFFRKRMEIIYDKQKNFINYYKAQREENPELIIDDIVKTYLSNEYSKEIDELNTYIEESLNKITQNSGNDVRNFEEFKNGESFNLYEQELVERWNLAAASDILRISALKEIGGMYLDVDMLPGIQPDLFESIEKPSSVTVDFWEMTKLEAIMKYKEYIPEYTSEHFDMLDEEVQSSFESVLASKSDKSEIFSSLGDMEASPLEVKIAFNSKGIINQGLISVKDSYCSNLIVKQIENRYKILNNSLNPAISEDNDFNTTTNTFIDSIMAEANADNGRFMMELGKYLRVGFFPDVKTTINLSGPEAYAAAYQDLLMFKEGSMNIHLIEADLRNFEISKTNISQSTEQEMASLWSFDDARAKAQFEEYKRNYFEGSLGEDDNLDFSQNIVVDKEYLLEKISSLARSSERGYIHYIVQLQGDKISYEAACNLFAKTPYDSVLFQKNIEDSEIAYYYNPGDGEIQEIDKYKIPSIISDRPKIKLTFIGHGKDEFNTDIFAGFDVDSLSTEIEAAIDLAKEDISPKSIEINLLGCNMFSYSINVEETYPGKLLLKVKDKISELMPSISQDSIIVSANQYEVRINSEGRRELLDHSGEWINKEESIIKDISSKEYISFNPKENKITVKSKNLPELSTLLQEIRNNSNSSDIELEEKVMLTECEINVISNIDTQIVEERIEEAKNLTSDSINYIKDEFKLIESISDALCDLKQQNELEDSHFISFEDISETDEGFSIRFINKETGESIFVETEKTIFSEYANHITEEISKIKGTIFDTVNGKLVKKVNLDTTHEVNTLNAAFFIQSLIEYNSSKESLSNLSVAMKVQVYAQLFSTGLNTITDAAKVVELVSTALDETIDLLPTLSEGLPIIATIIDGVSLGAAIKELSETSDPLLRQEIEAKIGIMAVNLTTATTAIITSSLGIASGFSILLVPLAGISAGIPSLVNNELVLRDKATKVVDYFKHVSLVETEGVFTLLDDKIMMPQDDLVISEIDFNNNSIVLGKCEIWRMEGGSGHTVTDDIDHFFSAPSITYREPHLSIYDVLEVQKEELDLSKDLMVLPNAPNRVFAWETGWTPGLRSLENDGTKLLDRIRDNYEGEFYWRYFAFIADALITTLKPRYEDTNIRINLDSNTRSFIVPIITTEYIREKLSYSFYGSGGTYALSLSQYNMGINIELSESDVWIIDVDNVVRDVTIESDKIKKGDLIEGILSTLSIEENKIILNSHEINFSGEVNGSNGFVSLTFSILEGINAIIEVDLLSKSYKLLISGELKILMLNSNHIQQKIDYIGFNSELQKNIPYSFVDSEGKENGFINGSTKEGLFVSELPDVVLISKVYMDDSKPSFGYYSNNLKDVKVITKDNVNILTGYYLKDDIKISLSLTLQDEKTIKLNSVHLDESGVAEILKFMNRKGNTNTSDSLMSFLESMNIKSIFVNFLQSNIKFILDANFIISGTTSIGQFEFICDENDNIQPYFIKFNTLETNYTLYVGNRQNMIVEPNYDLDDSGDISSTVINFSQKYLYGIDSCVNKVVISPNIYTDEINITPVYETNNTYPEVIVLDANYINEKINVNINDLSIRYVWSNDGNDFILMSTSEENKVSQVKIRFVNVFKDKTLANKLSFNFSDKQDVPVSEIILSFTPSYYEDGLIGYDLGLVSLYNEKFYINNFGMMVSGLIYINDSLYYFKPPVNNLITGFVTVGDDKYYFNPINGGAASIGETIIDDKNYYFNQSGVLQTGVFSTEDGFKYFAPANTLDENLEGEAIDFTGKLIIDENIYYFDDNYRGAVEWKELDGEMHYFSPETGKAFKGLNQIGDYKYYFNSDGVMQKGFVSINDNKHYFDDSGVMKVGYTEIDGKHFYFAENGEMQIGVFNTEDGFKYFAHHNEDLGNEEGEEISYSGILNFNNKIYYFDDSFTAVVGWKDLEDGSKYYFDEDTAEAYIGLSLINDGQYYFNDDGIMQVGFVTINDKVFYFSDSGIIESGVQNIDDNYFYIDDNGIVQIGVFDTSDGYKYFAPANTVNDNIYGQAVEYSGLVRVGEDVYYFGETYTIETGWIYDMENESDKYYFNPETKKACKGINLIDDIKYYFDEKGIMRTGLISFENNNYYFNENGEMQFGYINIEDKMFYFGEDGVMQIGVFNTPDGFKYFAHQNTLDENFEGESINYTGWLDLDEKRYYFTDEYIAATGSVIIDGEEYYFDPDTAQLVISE
FadD28 FP inh – blocks FadD28 binding to the bisubstrate probe. fluorescence polarization. inhibition, % at 12.5 µM. hit rate 0.22% among 360,000. AID 588549; in the data active means inhibition above about 8.5%, passing the limit was not always enough
PriA SSB inh – blocks PriA binding to SSB C-terminal tail; AlphaScreen SSBct-PriA binding, biotinylated peptide; inhibition, % at 33 µM; hit rate 0.6% among 430,000; in the data active means inhibition mostly above about 37%, no sharp cut-off; inactive means mostly below about 20%
PrP UTR inh – inhibition of PrP 5' UTR reporter expression. cell-based PrP 5' UTR mRNA reporter, plate reader. inhibition, % (test concentration not listed). hit rate 0.35% among 340,000. AID 488862; in the data active means inhibition above about 52%
Numbers stand for hits; n = inactive; x = no result given. Hits are enriched below; roughly 1% of the tested compounds scored in any of these assays.

SMILES	Mtb BioA inh	Mtb hypoxia rep	TcdB GH inh	FadD28 FP inh	PriA SSB inh	PrP UTR inh
C[C@H](CO)N1C[C@H](C)[C@@H](CN(C)C(=O)c2ccccc2)Oc2ncc(Br)cc2C1=O	n	x	n	x	x	x
CCCn1c(N)c(N(CCOC)C(=O)CSCC(=O)Nc2cccc(C)c2)c(=O)[nH]c1=O	x	n	n	n	n	n
COc1cccc(CNC(=O)Cc2csc(Nc3cc(OC)ccc3OC)n2)c1	x	x	x	x	22	x
COc1ccc(OC)c(Nc2nc(CC(=O)Nc3cccc(C)c3C)cs2)c1	x	x	x	x	24	x
COc1ccc(-c2cc(N3CCN(C(=O)c4ccc(S(=O)(=O)N(C)C)cc4)CC3)ncn2)cc1	x	x	x	x	n	x
CC(=O)Nc1cccc(S(C)(=O)=O)c1	n	n	n	n	n	n
O=C(CN1CCN(c2ccccn2)CC1)Nc1ccc(OCc2ccccc2)cc1	x	x	x	n	n	n
CSc1ccc(CC(=O)Nc2nnc(Cc3cccs3)o2)cc1	x	x	x	x	n	x
Cc1nc2[nH]c(=S)[nH]c2c(=O)[nH]1	n	n	29	n	n	n
O=C(Nc1nc(-c2ccccn2)cs1)c1ccc(N2CCCC2)nn1	x	x	x	x	72.0	x
COc1ccc(C(CC(=O)c2ccco2)Sc2cccc3cccnc23)cc1OC (stereo unspecified)	x	x	x	x	81.0	x
CNC[C@H]1Oc2cc(C#Cc3ccc(F)cc3)ccc2S(=O)(=O)N([C@H](C)CO)C[C@@H]1C	n	x	n	x	x	x
COC(=O)c1[nH]c2cc(OC)ccc2c1NC(=O)CN1CCC(C(N)=O)(N2CCCCC2)CC1	n	x	x	n	n	n
CCC(Oc1ccccc1F)C(=O)NCCN1CCOCC1 (stereo unspecified)	x	n	n	n	n	n
COc1ccc2nc(N=Cc3c(C)[nH]n(-c4ccc(C)cc4C)c3=O)sc2c1	x	n	x	x	48	x
Cc1noc(NS(=O)(=O)c2ccc(NC(=O)/C=C/c3ccc(C(C)C)cc3)cc2)c1C	n	n	n	26	n	n
CC(C)CNC(=O)C(=O)NCC1CCCN1S(=O)(=O)c1cccs1 (stereo unspecified)	n	n	13.1	n	n	n
Oc1c(N=Nc2ccccn2)ccc2ccccc12	x	n	x	n	49.1	n
COc1cc(/C=N/NC2=NCCCCC2)ccc1O	n	x	14	n	x	n
CN1C=CC=C/C1=C(\C#N)c1nc2ccccc2[nH]1	n	n	x	n	n	n
CCN(c1ccccc1)S(=O)(=O)c1ccc(C(=O)Nc2cc(C)no2)cc1	x	x	x	x	n	x
O=C(Nc1ccc(OCc2ccccc2)cc1)c1cccnc1	n	n	x	n	n	n
COC(=O)C[C@H]1CC[C@H]2[C@@H](COC[C@H](O)CN2C(=O)Nc2ccccc2OC)O1	n	x	n	x	x	x
Cc1cccc(NC(=O)Nc2ccc3c(c2)N(C)C(=O)CS3)n1	n	n	n	n	104.2	n
Cc1cscc1NC(=O)/C=C/C(=O)O	n	n	n	n	n	n
SMILES	Mtb BioA inh	Mtb hypoxia rep	TcdB GH inh	FadD28 FP inh	PriA SSB inh	PrP UTR inh
COc1cc(/C=C2\SC(=O)NC2=S)ccc1OCC(=O)Nc1ccc(Cl)cc1	x	x	x	x	n	x
Cc1ccc2cc(CCNC(=S)NCCn3ccc4ccccc43)c(=O)[nH]c2c1	x	x	x	x	46.0	x
O=C(NCCC1=CCCCC1)c1cnsn1	n	x	x	n	n	n
CCOC(=O)CSC1=C(C#N)C(c2ccc(C)o2)CC(=O)N1 (stereo unspecified)	n	n	n	n	n	55
N#CCSc1cccc2cccnc12	x	x	x	x	84	x
O=C(c1ccccc1)N1CC(COc2ccccc2)OC(c2cccnc2)O1 (stereo unspecified)	n	x	x	n	n	n
C[C@H]1CCCCO[C@H](CN(C)C(=O)Cc2ccccc2)[C@@H](C)CN([C@@H](C)CO)C(=O)c2cc(NS(=O)(=O)c3ccccc3)ccc2O1	n	x	n	x	x	x
Cc1ccc(C(=O)Nc2nc(-c3ccccn3)cs2)cc1S(=O)(=O)N1CCCCC1	x	x	x	x	64.5	x
Oc1ccc(N2CCN(Cc3ccc(OCCCN4CCCCC4)cc3)CC2)cc1	x	n	n	n	55.2	n
Cc1noc(C)c1CC(=O)Nc1cnn(C2CCOC2)c1 (stereo unspecified)	x	x	x	x	n	x
Cc1noc(C)c1NC(=O)Nc1ccc2c(c1)C(=O)N([C@@H](C)CO)C[C@H](C)[C@@H](CN(C)C(=O)Nc1ccc(F)cc1)OCCCC[C@@H](C)O2	n	x	n	x	x	x
O=S(=O)(Nc1ccc(-c2ccc3nnc(-c4ccccn4)n3n2)cc1)c1ccccc1F	x	x	x	x	101	x
CN(C)c1nc(=NCc2cccs2)ss1	x	x	n	n	n	n
COc1ccc(C(=O)Nc2ccccc2C(=O)O)cc1Cl	x	n	10.3	n	n	n
COc1ccc(OC)c(Nc2nc(-c3sc(C)nc3C)cs2)c1	n	n	x	n	47	n
Cc1c(C2C(C#N)=C(N)N(c3ccccc3C#N)C3=C2C(=O)CCC3)cnn1C (stereo unspecified)	x	n	x	n	38.4	n
Cc1onc(-c2ccccc2)c1C(=O)OCC(=O)N1CCC(C)CC1	x	n	n	n	n	n
CCn1cc(Cl)c(C(=O)Nc2ccccc2C(N)=O)n1	n	n	n	n	45	n
O=C(Nc1nnc(C2CCC2)s1)c1ccccn1	x	x	x	x	101.8	x
O=C(NCC1CCCN1c1ccccc1)c1c[nH]c2ccccc12 (stereo unspecified)	x	x	x	x	53.0	x
O=C(C[C@H]1CC[C@H]2[C@@H](COC[C@@H](O)CN2C(=O)c2ccccn2)O1)NC1CCC1	n	x	n	x	x	x
CCCNC(=O)C[C@H]1CC[C@@H]2[C@@H](COc3ccc(NC(=O)c4ccc(Cl)cc4)cc3C(=O)N2C)O1	n	x	13	x	x	x
Cc1ccc(OCCCC(=O)Nc2ccc(S(=O)(=O)N3CCOCC3)cc2)cc1	n	30.4	n	n	n	n
O=C(NCC[C@H]1CC[C@@H](NC(=O)C2CCOCC2)[C@H](CO)O1)Nc1ccc(Cl)cc1	n	x	n	x	x	x
Cc1ccc(S(=O)(=O)N2CCOCC2)cc1C(=O)Nc1nc(-c2cccnc2)cs1	n	n	n	n	n	n
Cn1nc([N+](=O)[O-])c(C(C#N)c2nc3ccccc3s2)c(Cl)c1=O (stereo unspecified)	x	x	x	x	92	x
c1ccc(N=Nc2ccc3cccccc2-3)cc1	n	n	n	n	50.8	n
O=C(CCN1CCc2ccccc21)c1ccc2c(c1)OCCO2	n	n	x	n	47.6	n
Nc1c(C(=O)N2CCCCCC2)sc(=S)n1Cc1ccco1	x	x	x	x	n	x
O=C(O)c1nn(-c2nc3ccccc3[nH]2)c(=O)c2ccccc12	x	x	x	x	n	x
